Rows were chosen to be rich in hits. Some 1.6% of all compounds tested hit in one or more screens of this group.
KCNQ2 block: blocks the rat KCNQ2 potassium channel | O88943 | CHO-K1 KCNQ2, FluxOR thallium flux, 20 min; active compounds read low | B-score at 10 µM | actives 1.1% (n = 310,000) | AID 2156;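 active = fluorescence ratio B-score at most minus 3 library SDs, with starting brightness B-score within 2 library SDs, cut at about -5.5 in these data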
KCNQ2 enhance: enhances the rat KCNQ2 potassium channel | O88943 | CHO-K1 KCNQ2, FluxOR thallium flux fluorescence; active compounds read high | B-score at 10 µM | actives 0.54% (n = 310,000);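 active = fluorescence ratio B-score at least 3 SD of library B-scores, with initial fluorescence B-score within 3 of them, cut at about 5.3 in these data; same plate scores as AID 2156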;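 also: B-score of peak minus minimum over baseline fluorescence ratio after K+ and Tl+ stimulus; positive B-score means potentiation of KCNQ2 with more thallium influx and brighter signal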
Kir21 conf inh: confirmation of mouse Kir2.1 potassium channel inhibitors; shares compounds with KCNQ2 enhance; actives 41% (n = 2,300); Kir2.1-expressing cells, FluxOR thallium flux fluorescence; active compounds read low; Tl flux remaining, % of negative control (active compounds read low), % at 10 µM;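 active = Primary-screen hit whose thallium flux fell at least 3 control SD below untreated wells in both duplicates, with normal baseline fluorescence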;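 also: 0% = blank wells without stimulus and 100% = stimulated no-compound controls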
HEK293 Tl flux: counter-screen for Kir2.1 inhibitors: effect in parental HEK293 cells; shares compounds with KCNQ2 enhance; FluxOR thallium flux fluorescence; 0% = unstimulated blank wells; FluxOR signal as % of negative control (100 = no effect), % at 10 µM; actives 19% (n = 2,300); AID 2105;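 active = dye signal at least 3 control SD above or below untreated wells in both duplicates, raw fluorescence within 3, either direction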;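 also: percent is based on the flux ratio of peak minus minimum fluorescence over baseline F0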
CHO-K1 ctr: counter-screen for KCNQ2 potentiators: effect in parental CHO-K1 cells. actives 43% (n = 1,200). FluxOR thallium flux fluorescence; zero = vehicle mean+3SD, 100% = vehicle-minus-blank window. activity increase over 3SD of controls, % at 10 µM. shares compounds with KCNQ2 enhance;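 active = signal rise of at least 3 SD above the untreated control mean, in both duplicate wells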;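 also: counter screen of KCNQ2 potentiator hits so any rise reflects channel-independent effects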
KCNQ1 sel pot: human KCNQ1 counter-target activity of KCNQ2 potentiators; shares compounds with KCNQ2 enhance; CHO KCNQ1 stable, FluxOR thallium flux fluorescence; beyond 3SD, as % of vehicle-control signal; activation over 3SD threshold, % at 10 µM; actives 28% (n = 1,200); AID 2283;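 active = fluorescence ratio rise of at least 3 SD of vehicle wells above their mean, in both replicate wells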;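 also: 0% = vehicle mean plus 3 SD and 100% = vehicle minus unstimulated blank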
Target sequence (P51787 whole entry, looked up): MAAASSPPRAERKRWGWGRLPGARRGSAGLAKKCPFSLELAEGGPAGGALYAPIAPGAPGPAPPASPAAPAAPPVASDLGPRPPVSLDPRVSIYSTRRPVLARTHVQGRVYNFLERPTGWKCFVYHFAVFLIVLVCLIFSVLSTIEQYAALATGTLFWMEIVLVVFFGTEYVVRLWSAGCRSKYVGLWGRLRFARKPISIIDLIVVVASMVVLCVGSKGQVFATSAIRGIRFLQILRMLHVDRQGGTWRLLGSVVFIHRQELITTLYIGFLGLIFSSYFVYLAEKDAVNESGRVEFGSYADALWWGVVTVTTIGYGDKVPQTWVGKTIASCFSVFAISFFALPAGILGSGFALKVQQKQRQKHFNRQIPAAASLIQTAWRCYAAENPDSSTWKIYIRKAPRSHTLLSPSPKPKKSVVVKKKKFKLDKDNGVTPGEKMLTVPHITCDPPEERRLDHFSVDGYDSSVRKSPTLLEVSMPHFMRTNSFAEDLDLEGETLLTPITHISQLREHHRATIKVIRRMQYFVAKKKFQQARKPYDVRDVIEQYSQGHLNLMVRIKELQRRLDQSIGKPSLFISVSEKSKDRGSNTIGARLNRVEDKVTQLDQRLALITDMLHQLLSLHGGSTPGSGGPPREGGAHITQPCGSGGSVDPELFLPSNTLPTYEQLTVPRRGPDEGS
KCNQ2 pot conf: confirmation of rat KCNQ2 potassium channel potentiators; shares compounds with KCNQ2 enhance; CHO-KCNQ2 cells, FluxOR thallium flux fluorescence; potentiation, less the hit threshold, % at 10 µM; actives 68% (n = 1,200); AID 2287;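 active = fluorescence ratio rising 3 SD or more over the vehicle control mean in both replicates, plus primary screen hit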;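 also: peak minus minimum thallium fluorescence divided by baseline after K/Tl stimulus; 0% = vehicle mean plus 3 SD and 100% = vehicle minus unstimulated blank difference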
Kir21 spec: tests whether KCNQ2 potentiators also affect mouse Kir2.1; shares compounds with KCNQ2 enhance; activity over 3SD threshold, % at 10 µM; HEK293 Kir2.1, FluxOR thallium flux fluorescence; actives 2% (n = 1,200);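 active = fluorescence ratio rise of at least 3 SD above the vehicle-control mean, seen in both replicates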;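 also: 0% = vehicle mean plus 3 SD and 100% = vehicle minus no-stimulus blank window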
KCNQ2 W236L MoA: rat KCNQ2 W236L mutant potentiation by KCNQ2 potentiators | CHO KCNQ2-W236L, automated patch clamp current | shares compounds with KCNQ2 enhance | actives 10% (n = 940) | current increase over 3SD of negative controls (%), active compounds read high, % at 25 µM;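 active = current increase at least 3 SD of the untreated controls above them in both duplicate recordings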
Active calls of the source: *; i = inactive; nt = no result given.

SMILES | KCNQ2 block | KCNQ2 enhance | Kir21 conf inh | HEK293 Tl flux | others
COC(=O)C1Cc2c([nH]c3ccccc23)C2(CCN(Cc3ccccc3)CC2)N1 (configuration not stated) | i | nt | 68%* | i
CCCc1cc(-c2[nH]ncc2-c2ccc(C(=O)OCC)o2)c(O)cc1O | i | 1.2 | nt | nt
Cc1ccc(NC(=O)NCCCc2ccccc2)cc1 | i | 6.3* | i | i | CHO-K1 ctr=5.9*;KCNQ1 sel pot=71*;KCNQ2 pot conf=-3;Kir21 spec=-36;KCNQ2 W236L MoA=i
O=C(Nc1ccccc1N1CCOCC1)c1cccs1 | i | nt | nt | nt
CC(Nc1ccc(Cl)cc1)c1cc(Cl)ccc1O (configuration not stated) | i | 4.2 | 59%* | i
COc1cc(CNCCN2CCOCC2)ccc1OCc1ccc(Cl)cc1 | i | 0.08 | nt | nt
CC(C)(C)c1ccc(S(=O)(=O)N2CCC(c3nc4ccc(Cl)cc4[nH]3)CC2)cc1 | i | nt | nt | nt
Cn1c(CC(=O)Nc2ccccc2)n[nH]c1=S | i | 0.8 | nt | nt
CCCCCCCC(=O)NNC(=O)Cc1ccccc1 | i | 0.67 | nt | nt
COCCn1nnnc1C(c1ccc(C)cc1)N1CCN(Cc2ccc3c(c2)OCO3)CC1 (configuration not stated) | i | 1.8 | nt | nt
Cc1c(NC(=O)Cn2cc([N+](=O)[O-])cn2)c(=O)n(-c2ccccc2)n1C | i | 0.95 | nt | nt
CCOC(=O)COc1ccc2ccccc2c1/C=C/[N+](=O)[O-] | i | nt | nt | nt
Cc1ccc(Cc2c[nH]c(=S)s2)cc1 | i | 7.9* | i | 386%* | CHO-K1 ctr=-3;KCNQ1 sel pot=-10;KCNQ2 pot conf=63*;Kir21 spec=-18;KCNQ2 W236L MoA=i
CSCCC(NC(=O)c1ccc(Cl)cc1Cl)C(=O)OCC(N)=O (configuration not stated) | i | nt | nt | nt
C/C(=N/Nc1ncc(C(F)(F)F)cc1Cl)c1ccncc1 | i | 0.01 | nt | nt
c1ccc(-n2cnnc2SCc2cn3ccsc3n2)cc1 | i | nt | nt | nt
O=C(O)c1c2c(nc3ccccc13)/C(=C/c1ccccc1[N+](=O)[O-])CCC2 | i | nt | nt | nt
C=CCSc1nncn1/N=C/c1ccc(OC)cc1 | i | 1.6 | nt | nt
Cc1cc(C(C)(C)C)cc(C)c1Cn1c2[n+](c3ccc(C(F)(F)F)cc31)CCCCC2 | i | nt | 46%* | i
CCOC(=O)C1CCCN(C(=O)c2ccc3oc(Cc4ccccc4)nc3c2)C1 (configuration not stated) | i | nt | nt | nt
CC1(c2ccccc2)NC(=O)N(CC(=O)Nc2ccc(S(N)(=O)=O)cc2)C1=O (configuration not stated) | i | 0.94 | nt | nt
O=C(COc1cccc2ccccc12)Nc1cc(Cl)ccc1C(=O)O | i | 4.6 | nt | nt
CCCCn1c2ccc(C)cc2c2nnc(SCCN3CCCCC3)nc21 | i | 0.04 | nt | nt
O=C(c1ccc(OC2CCN(CCCc3ccccc3)CC2)cc1)N1CCCC1 | i | 0.48 | 72%* | i
O=[N+]([O-])c1c(Nc2cccc(O)c2)cc(Cl)c2nonc12 | -16* | -16 | i | i
COc1ccc(C(=O)N2c3ccccc3C=CC2C#N)cc1 (configuration not stated) | i | 0.44 | nt | nt
CC(=O)c1cccc(NC(=S)NC2CCCCC2)c1 | i | 0.7 | nt | nt
COc1ccc(C[C@H]2CN3C(=NC[C@H]3Cc3ccccc3)N2CCNC(=O)c2ccc(C)c(Br)c2)cc1 | i | nt | 28%* | i
Cn1c(=S)[nH]c2sc3c(c2c1=O)CCC(C(C)(C)C)C3 (configuration not stated) | i | 18* | i | 467%* | CHO-K1 ctr=-1;KCNQ1 sel pot=-11;KCNQ2 pot conf=85*;Kir21 spec=1.4*;KCNQ2 W236L MoA=i

Compound activity as filed in PubChem BioAssay.
